Compound activity from PubChem BioAssay.
Hits are enriched below; roughly 4.5% of the tested compounds scored in any of these assays.
tim23-1 inh = growth inhibitors of tim23-1 mutant yeast; S. cerevisiae tim23-1 growth, BacTiter-Glo luminescence, 24 h; inhibition, % at 20 µM; AID 463212; actives 1.3% (n = 330,000);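 active = growth inhibition of the mutant yeast at or above 50%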;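 note: temperature-sensitive mutant grown at 25 °C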
NLRP3 yeast inh = NALP3 inhibition in yeast | Yeast reconstituted NLRP3/ASC/caspase-1, beta-gal luminescence, 24 h | inhibition, % at 10 µM | actives 0.39% (n = 330,000);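 active = inhibition of 50% or more; inactive = inhibition below 50%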
tim10-1 inh = tim10-1 yeast growth inhibition; S. cerevisiae tim10-1 ts strain growth, BacTiter-Glo, 24 h; inhibition, % at 20 µM; actives 2.2% (n = 330,000);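 active = inhibition of at least 40%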;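 note: mutant grown at 25 °C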
TIM10 inh = growth inhibitors of TIM10 yeast strain; S. cerevisiae TIM10 strain growth, BacTiter-Glo luminescence, 24 h; inhibition, % at 10 µM; actives 1.4% (n = 330,000); AID 463195;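 active = inhibition of 40% or more at the single tested concentration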;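 note: wild-type TIM10 isogenic control strain grown at permissive 25 °C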
SKKanGAS inh = SKKanGAS growth inhibition. AID 1662. inhibition, % at 7.5 µM. S. pyogenes SKKanGAS, kanamycin growth, BacTiter-Glo, 6 h. actives 1.3% (n = 300,000);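 active = mean replicate score, as percent of positive control median, at least 50; inconclusive = mean below 50 but one replicate at or above 50; inactive = mean and every replicate below 50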;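 note: strain carries kanamycin resistance gene driven by streptokinase promoter and grows in 40 µg/ml kanamycin; loss of luminescence reflects streptokinase promoter inhibition or plain growth inhibition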
PfHsp90 yeast 2 = growth inhibition of yeast expressing Plasmodium Hsp90; S. cerevisiae expressing PfHsp90, BacTiter-Glo ATP, 48 h; yeast lacking PDR1 and PDR3 efflux regulators; inhibition, % at 9.4 µM; actives 0.32% (n = 310,000);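 active = every replicate shows inhibition above about 80%, whatever the replicate mean, limit read from the data; inconclusive = mean inhibition reaches the set limit but some replicate falls short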
tim10-1 conf = confirmation of tim10-1 mutant yeast growth inhibitors. inhibition, % at 20 µM. shares compounds with tim10-1 inh. S. cerevisiae tim10-1 ts strain growth, BacTiter-Glo, 24 h. actives 56% (n = 7,400). AID 463213;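 active = inhibition of yeast growth at or above a set limit in either of two repeat tests at 20 µM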;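 note: tim10-1 mutant grown at permissive 25 °C to find synthetic lethal compounds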
TIM10 conf = confirmation of TIM10 yeast growth inhibitors; shares compounds with TIM10 inh; S. cerevisiae tim10 strain growth, BacTiter-Glo luminescence, 24 h; inhibition, % at 10 µM; actives 63% (n = 4,600); AID 463215;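 active = inhibition of yeast growth at or above a set limit in either of two replicates at 10 µM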; note: this counterscreen used the strain with wild-type TIM10
Each line names hits and unclear results; the compound was inactive in the other large screens (follow-up assays come after a bar, where shown).

Nc1ncnc2c1ncn2[C@@H]1O[C@H](CNC(=O)[C@@H]2CCCN2S(=O)(=O)c2ccc(F)cc2)[C@@H](O)[C@H]1O	none (no result: NLRP3 yeast inh, SKKanGAS inh)
COc1ccc(O)c(/C=N/Nc2nc(C)cc(-c3ccccc3)n2)c1	tim10-1 inh 43, TIM10 inh 42 | tim10-1 conf 40 | TIM10 conf 47
CCOC(=O)N1C(=O)NC(=O)C1c1ccccc1 (centres undefined)	none (no result: tim23-1 inh, NLRP3 yeast inh, tim10-1 inh, TIM10 inh, SKKanGAS inh)
CCCC(=O)NC(=S)Nc1ccccc1N1CCOCC1	none
COc1ccc(C(=O)NNC(=O)c2ccccc2[N+](=O)[O-])cc1Br	none
CC(C)c1ccc(S(=O)(=O)Nc2ccc(-n3cnnn3)cc2)cc1	none (no result: SKKanGAS inh)
CC(c1ccc(Cl)cc1)n1c(-c2ccc3ccccc3n2)n[nH]c1=S (centres undefined)	none
O=C(c1cccc(Cl)c1)N1CCC2CC1c1cc(N3CCOCC3)ccc12 (centres undefined)	none (no result: tim23-1 inh, NLRP3 yeast inh, tim10-1 inh, TIM10 inh, SKKanGAS inh)
CCOc1cc2c(C#N)c(N3CCCC3)nc(N)c2c(N)n1	none
CSCCC(NS(=O)(=O)c1ccc(C)cc1)C(=O)NNC(=O)c1csc(N2CCOCC2)n1 (centres undefined)	none
O=P(OC1CCCCC1)(OC1CCCCC1)C(O)c1c(Cl)cccc1Cl (centres undefined)	tim10-1 inh 42.7 | tim10-1 conf inactive
CC1c2cc3c(cc2CCN1C(=O)c1cccc(Cl)c1)OCCCO3 (centres undefined)	none
O=C1/C(=C/c2ccncc2)CCc2ccccc21	tim10-1 inh 50.1, TIM10 inh 45.1 | tim10-1 conf 56.2 | TIM10 conf 55.3
COc1cc(SC)ccc1C(=O)OCC(=O)NCCC1=CCCCC1	none
CCN(CC)c1ccc(-n2cc3c(=O)n(C)c(=O)n(C)c3c2)cc1	tim10-1 inh 40, TIM10 inh 46, SKKanGAS inh inconclusive | tim10-1 conf 31 | TIM10 conf inactive
COc1cc(C(C(=O)NC2CCCC2)N(C(=O)c2snc(C(N)=O)c2N)C2CCCC2)cc(OC)c1OC (centres undefined)	none
COc1ccccc1C(=O)COC(=O)C1CCN(S(=O)(=O)c2ccc(C)c(C)c2)CC1	none
CN1CCS/C1=C/C=C1\SC(=S)N(CC(=O)O)C1=O	none
COc1cccc(N2C(=O)C(c3ccccc3)=C(c3nc4ccccc4s3)C2NC(C)=O)c1 (centres undefined)	tim10-1 inh 49 | tim10-1 conf 42
O=S(=O)(NC(=NCc1ccccc1)c1ccccc1)c1ccccc1	none
O=C(Nc1ccc(C(=O)OC2CCCCC2)cc1)c1ccncc1	none
CN(C)S(=O)(=O)Oc1cccc(C(=O)Nc2ccc(Cl)c(Cl)c2)c1	tim10-1 inh 57.1, TIM10 inh 48.9 | tim10-1 conf 44.0 | TIM10 conf 65.2
COc1cccc(NC(=O)CN(C)CC(=O)c2c(C)[nH]c3ccccc23)c1	none (no result: SKKanGAS inh, PfHsp90 yeast 2)
CCN(CC)CCN(C(=O)c1ccc(S(=O)(=O)N(C)C2CCCCC2)cc1)c1nc2ccc(OC)cc2s1	tim10-1 inh 59, TIM10 inh 48 | tim10-1 conf 42 | TIM10 conf 38
O=C(CCn1cnnn1)Nc1ccccc1	none
Cn1c(SCCOc2ccccc2Cl)nnc1-c1cccs1	tim10-1 inh 50.8, TIM10 inh 51.2 | tim10-1 conf 39.9 | TIM10 conf 51.4
CCc1nn(CC(=O)NCCc2ccc(S(N)(=O)=O)cc2)c(=O)c2cc3sccc3n12	none
CC1(C)C(=O)C2(CCCCC2)C(=O)OC1c1ccc(O)cc1 (centres undefined)	tim10-1 inh 45.6, TIM10 inh 43.7 | tim10-1 conf 38.3 | TIM10 conf 42.5
CN(C)c1ccc(C2Nc3cccc4cccc(c34)N2)cc1	tim10-1 inh 57, TIM10 inh 66 | tim10-1 conf 58 | TIM10 conf 67
CC(C)Cn1nc(NC(=O)C2CCCO2)c2cc3ccccc3nc21 (centres undefined)	none
CC(=O)O/N=C/c1c(N2CCOCC2)n(C)c2ccccc12	none (no result: PfHsp90 yeast 2)
CC(C)(C)c1ccc(OCCOc2ccc(C(C)(C)C)cc2NC=O)c(NC=O)c1	tim10-1 inh 46.9 | tim10-1 conf inactive
O=C(/C=C/c1c[nH]c2ccccc12)c1ccccc1	tim10-1 inh 45.0, TIM10 inh 52.9 | tim10-1 conf 36.8 | TIM10 conf inactive
Cc1nc(SCC(=O)N2CCN(C(=O)c3cccs3)CC2)c2c(C)c(C)sc2n1	none (no result: SKKanGAS inh)
Cc1nc(C)c(-c2csc(Nc3cccc(O)c3)n2)s1	tim10-1 inh 44, TIM10 inh 48 | tim10-1 conf inactive | TIM10 conf 31
O=c1ncn(C2CCCCC2)c(=O)[nH]1	none (no result: tim23-1 inh, NLRP3 yeast inh, tim10-1 inh, TIM10 inh, SKKanGAS inh)
Cc1ccc(C)n1N1C(=O)/C(=C\c2ccc(Cl)cc2)SC1=S	tim10-1 inh 69.2, TIM10 inh 63.2 | tim10-1 conf 61.0 | TIM10 conf 63.5
CCOc1ccc(N(CC(=O)N/N=C/c2ccccn2)S(=O)(=O)c2ccc(Cl)cc2)cc1	none (no result: SKKanGAS inh)
Cc1cc(OCc2cc(C(=O)N(C)C(C)c3ccccn3)no2)cc(C)c1Cl (centres undefined)	tim10-1 inh 41 | tim10-1 conf inactive
Cc1cccc(Cc2c(C)nc3c(C(=O)NCc4ccco4)cnn3c2C)c1	tim10-1 inh 41.0, TIM10 inh 47.6 (no result: PfHsp90 yeast 2) | tim10-1 conf 42.1 | TIM10 conf 39.8
Cc1nc(-c2cc(C#N)c(Sc3ccc(Cl)cc3Cl)nc2C)cs1	none
Cc1ccc(C(=O)Nc2ccccc2C(=O)NCc2ccccc2)cc1	tim10-1 inh 47.2, TIM10 inh 47.9 | tim10-1 conf 40.6 | TIM10 conf inactive
O=C(/C=C/c1cccc(OCc2ccccc2)c1)c1cccnc1	tim10-1 inh 57, TIM10 inh 65 | tim10-1 conf 50 | TIM10 conf 52
CCN(CC)C(=O)c1ccc2c(c1[N+](=O)[O-])C(=O)c1ccccc1C2=O	tim10-1 inh 60, TIM10 inh 53 (no result: PfHsp90 yeast 2) | tim10-1 conf 44 | TIM10 conf inactive
CCC(Oc1ccc(C)cc1)C(=O)Nc1ccc(S(=O)(=O)Nc2cc(C)on2)cc1 (centres undefined)	none
Cc1ccc(C(C)C)c(OCCCN2C(=O)NC(C)(C)C2=O)c1	tim10-1 inh 43 (no result: PfHsp90 yeast 2) | tim10-1 conf inactive
CCc1c(C)nc(Nc2nc(C)c3ccc(OC)cc3n2)[nH]c1=O	none
CSc1cccc(CN2CCC(CCC(=O)NC3CC3)CC2)c1	none
CCN(C(=O)COC(=O)c1ccccc1SCC(=O)N1CCCC1)C1CCS(=O)(=O)C1 (centres undefined)	none (no result: PfHsp90 yeast 2)
Cc1ccccc1NC(=O)CC1SC(=O)N(c2ccccc2)C1=O (centres undefined)	tim10-1 inh 44.9 | tim10-1 conf 37.9
